About 940 (45%) of roughly 2,100 compounds were called active.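 The calls were made as follows: active = mean of three repeat readings of reporter signal inhibition above a set limit (cut at about 70% in these data); inactive = the rest.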 The set was probably picked from earlier hits. Only a selection was taken, and actives are over-represented in it overall.
Test: retest of CHOP induction inhibitors, confirmation, cell-based (AID 504437);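 also: 0% = tunicamycin plus vehicle and 100% = wells lacking tunicamycin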
Settings: CHO-CHOP promoter luciferase reporter, tunicamycin-induced, luminescence; at 10 µM; active compounds read high

SMILES | inhibition
O=C(CSC1c2ccccc2-c2ccccc21)N/N=C/c1ccccc1 | 70.5% (active)
CCCCCCN=C(CC)c1c(O)n(CCCC)c(=O)[nH]c1=O | 118% (active)
